Compounds with a hit are over-represented: about 7.4% of the library has one in this group of screens.
SMN2 splice enh: increases expression of the SMN2 splice variant; HEK293 SMN2-luciferase splicing reporter, luminescence, 30-36 h; 210,000 compounds, 2.8% hits; Potency, µM (highest dose often 46.1 µM), without a hit: at the highest dose activity change, positive = activation, actives largely listed as activators; note: % of control where 0% means no effect; nearly all actives have a fitted effect of over 55% in size
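HEK293 cells carry an SMN2 minigene-luciferase reporter in which exon 7 inclusion puts luciferase in frame. Cells were seeded at 2000 cells/well, attached for 10-12 hours, then exposed to compounds for 30-36 hours at 37C before ONE-Glo luminescence.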
Rab9 prom act: Rab9 promoter activation | AID 485297 | Huh7 Rab9 promoter-luciferase reporter, luminescence, 24 h | Potency, µM (series often up to 9.22 µM), inactives show top-dose activation, negative = inhibition, actives largely listed as activators | 320,000 compounds, 2.8% hits; note: % of control where 0% means no effect; nearly all actives have a fitted effect of over 60% in size
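Stable Rab9-luc Huh7, 1500 cells/well, 2 h settle; cmpd in DMSO, 24 h, 37 °C/5% CO2; luciferase reagent 10 min RT; luminescence.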
FLuc modulator: counter-screen for miR-21 project: firefly luciferase inhibitors or activators. AID 588342. purified FLuc, Km substrates, luminescence inhibition. 360,000 compounds, 6.9% hits. Potency, µM (highest dose often 57.5 µM), for the others: at the highest dose activity change, negative = inhibition, hits mostly inhibitors;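 note: plate controls were vehicle for no effect and reference inhibitor for full effect; nearly all actives have a fitted effect of over 55% in size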
Target sequence (P08659 whole entry, looked up): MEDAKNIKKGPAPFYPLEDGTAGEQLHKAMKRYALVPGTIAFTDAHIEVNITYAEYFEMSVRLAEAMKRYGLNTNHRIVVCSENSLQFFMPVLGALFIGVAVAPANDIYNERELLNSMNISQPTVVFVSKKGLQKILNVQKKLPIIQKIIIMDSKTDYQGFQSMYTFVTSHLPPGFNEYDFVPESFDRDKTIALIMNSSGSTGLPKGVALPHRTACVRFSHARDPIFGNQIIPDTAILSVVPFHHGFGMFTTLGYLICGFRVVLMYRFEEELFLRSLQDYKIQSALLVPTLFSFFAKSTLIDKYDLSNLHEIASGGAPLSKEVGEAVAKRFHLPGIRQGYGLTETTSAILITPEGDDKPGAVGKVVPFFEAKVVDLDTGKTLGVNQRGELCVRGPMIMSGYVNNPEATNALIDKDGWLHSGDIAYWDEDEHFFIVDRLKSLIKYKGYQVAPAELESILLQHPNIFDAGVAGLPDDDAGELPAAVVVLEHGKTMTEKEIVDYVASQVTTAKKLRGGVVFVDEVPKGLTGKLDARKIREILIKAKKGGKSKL
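Purified P. pyralis luciferase (10nM final) with 10uM D-luciferin and 10uM ATP (Km levels) in 50mM Tris acetate pH 7.5, 10mM Mg acetate, 0.01% Tween-20, 0.05% BSA; qHTS 6-point titration, ~60 µM downward; luminescence read.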
ELG1 genotoxic: inducers of genotoxicity in HEK293T ELG1-luciferase cells | AID 504466 | Potency, µM (doses to about 46 µM), inactives show top-dose activity change, positive = activation, most hits filed as activators | 330,000 compounds, 1.3% hits | HEK293T ELG1-luciferase reporter, luminescence, 16 h; note: % of control where 0% means no effect; nearly all actives have a fitted effect of over 60% in size
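ELG1-luciferase HEK293T cells, 2,000/well; compound pinned in; 16 hr, 37 °C, 5% CO2; ONE-Glo, 30 min RT; luminescence on CCD imager.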
NPC1 prom act: NPC1 promoter activation | Potency, µM (titrated, usually from 9.22 µM), without a hit: at the top dose activation, most hits filed as activators | 320,000 compounds, 2.4% hits | Huh7 NPC1 promoter luciferase reporter, 24 h | AID 485313; note: % of control where 0% means no effect; nearly all actives have a fitted effect of over 60% in size
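In 1536-well qHTS, Huh7 cells harboring an NPC1 promoter–luciferase construct received compound for 24 h; activation was quantified by luminescence following luciferase reagent addition.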
* = called active by the depositor; ? = inconclusive; . = not tested or not shown; [ ] = remark or other dose. Calls come from the whole dose curve; as a rule, active = well fitted curve in the direction sought with a large enough effect; inconclusive = small, poorly fitted or top-dose-only effect, or another doubt; inactive = no such curve, though single readings can be large; an effect the other way counts as inactive or inconclusive. Potency is the fitted concentration of half-maximal effect.

SMILES	SMN2 splice enh	Rab9 prom act	FLuc modulator	ELG1 genotoxic	NPC1 prom act
O=C(CN1CCCCC1)Nc1ccc(N2CCCCCC2)cc1	-5%	1%	-18%	0%	-2%
Cn1c(=O)[nH]c2cc(-c3noc(-c4ccc(Br)cc4)n3)ccc21	.	.	-5%	.	.
CCn1nnnc1SCC(=O)c1ccc2c(c1)OCCO2	-4%	?	19µM*	3%	?
COc1cc(OC)cc(C(=O)Nc2ccc(NC(=O)c3ccco3)c(C)c2)c1	.	15%	12µM*	?	20%
O=C1CC(Sc2nnc(-c3ccccc3O)o2)C(=O)N1c1ccccc1 (configuration not stated)	-17%	1%	?	-3%	-1%
Cc1ccc(NC(=O)c2ccccc2OCC(=O)c2ccc(F)cc2)cc1	18%	-3%	-1%	12%	-2%
Cc1ccc(C(=O)NC2CCCC2)s1	.	7%	-6%	?	19%
NNC(=O)/C=C/c1ccc(Cl)cc1Cl	5%	18%	?	-2%	2%
CCc1cc2c(cc3c(=O)n(CC(=O)NCCc4ccccc4)ncn32)s1	0%	.	1%	.	.
CCc1ccc(-c2csc(NC(=O)Oc3ccccc3)n2)cc1	.	?	6µM*	?	?
Cc1ccc(NC(=S)N2CCCC(CO)C2)c(C)c1 (configuration not stated)	.	?	17µM*	10%	17%
Cn1c(=NC(=O)c2ccccc2[N+](=O)[O-])sc2cccc(F)c21	.	0.5µM*	0.6µM*	?	0.56µM*
CC(C)c1cc(C(=O)NNC(=S)NC2CCCCC2)cs1	.	?	?	?	4µM*
CSc1nc2sc3c(c2c(=O)n1-c1ccccc1)CCC(C(C)(C)C)C3 (configuration not stated)	3%	.	1%	.	.
CCOc1ccc(C(=O)Nc2cccc(C(=O)O)c2C)cc1Cl	0.5µM*	?	3.4µM*	-10%	?
COc1ccc2c(c1)CCc1c-2n[nH]c1C(=O)NCCC(C)C	.	0.79µM*	1.3µM*	2.6µM*	1µM*
Cc1ccccc1N1C(=O)c2cc(S(N)(=O)=O)c(Cl)cc2N[C@H]1C	-5%[20.6 µM]	.	.	.	.
COc1ccc2nc(NC(=O)c3sc4nc(C)cc(C)c4c3N)sc2c1	.	?	0.12µM*	?	?
COc1ccc(OC)c(NC(=O)c2ccc(OC3CSC3)cc2)c1	-12%	0%	11µM*	23%	-2%
COc1ccc(/C(C)=N/Nc2cccc(C(=O)O)c2)cc1OC	10µM*	1.1µM*	3.8µM*	5.2µM*	1µM*
CC1CC(C)CN(c2ncnc3c2cnn3-c2ccc(Cl)cc2)C1 (configuration not stated)	-81%	0.71µM*	2.1µM*	?	2µM*
Cc1cc(C(=O)COC(=O)c2nccnc2N)c(C)n1C	11µM*	0.5µM*	9.5µM*	6.5µM*	3.2µM*
CCCSc1ncnc2c1c(-c1ccccc1)cn2-c1ccccc1OC	0%	.	-10%	.	.
COc1ccccc1/C=C/C(=O)NC(=S)Nc1ccccn1	.	14%	11µM*	23µM*	?
CCC(=O)Nc1nc(-c2ccc3c(c2)OCCO3)cs1	2.5µM*	3.2µM*	6µM*	2.1µM*	0.5µM*
SMILES	SMN2 splice enh	Rab9 prom act	FLuc modulator	ELG1 genotoxic	NPC1 prom act
O=C(Nc1cc2c(cc1C(=O)c1cccc(Br)c1)OCCO2)c1ccccc1F	0%	.	1%	.	.
O=C(NCCN1CCOCC1)c1cc(-c2ccc(F)cc2)on1	-22%	19%	-1%	10%	12%
CCCc1noc(-c2ccc(NCc3ccc(C)cc3)c([N+](=O)[O-])c2)n1	.	.	-3%	.	.
CCOC(=O)Cc1csc(NC(=O)CCCc2ccccc2)n1	.	9%	-22%	-9%	-5%
O=C(NCC1CCCO1)c1csc(Nc2cccc3ccccc23)n1 (configuration not stated)	.	-28%	21µM*	?	-30%
CCOc1ccc(NC(=O)c2ccncc2)cc1	-13%	4%	?	?	13%
COc1cccc2cc(C(=O)OCc3ccccc3)c(=O)oc12	.	11%	6µM*	4%	2%
CCOc1ccccc1NC(=O)C1CCN(S(=O)(=O)c2cc(Br)cc3c2N(C(C)=O)CC3)CC1	-5%	.	-17%	.	.
